PubChem BioAssay (NCATS)
Records with an inconclusive call do not appear. Entries that show only a call come without a potency. Activity calls are given as the source filed them. The call rests on the fitted dose curve; in most records, active means well fitted inhibition curve with a large enough effect; inconclusive means small, poorly fitted or top-dose-only effect; inactive means flat fitted curve, though single readings scatter.

These compounds were tested against Ubiquitin carboxyl-terminal hydrolase 1 (Homo sapiens) (UniProt O94782) (assay: Inhibitors of USP1/UAF1: Pilot qHTS (AID 504865;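 further: rhodamine fluorescence freed from ubiquitin-rhodamine substrate followed over time; top concentration of the series differs between compounds; nearly all actives have a fitted effect of over 35% in size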)). Settings: purified USP1/UAF1, Ub-rhodamine cleavage fluorescence; series mostly up to 114 µM.
Ubiquitin carboxyl-terminal hydrolase 1 (Homo sapiens), sequence (O94782 whole entry, looked up): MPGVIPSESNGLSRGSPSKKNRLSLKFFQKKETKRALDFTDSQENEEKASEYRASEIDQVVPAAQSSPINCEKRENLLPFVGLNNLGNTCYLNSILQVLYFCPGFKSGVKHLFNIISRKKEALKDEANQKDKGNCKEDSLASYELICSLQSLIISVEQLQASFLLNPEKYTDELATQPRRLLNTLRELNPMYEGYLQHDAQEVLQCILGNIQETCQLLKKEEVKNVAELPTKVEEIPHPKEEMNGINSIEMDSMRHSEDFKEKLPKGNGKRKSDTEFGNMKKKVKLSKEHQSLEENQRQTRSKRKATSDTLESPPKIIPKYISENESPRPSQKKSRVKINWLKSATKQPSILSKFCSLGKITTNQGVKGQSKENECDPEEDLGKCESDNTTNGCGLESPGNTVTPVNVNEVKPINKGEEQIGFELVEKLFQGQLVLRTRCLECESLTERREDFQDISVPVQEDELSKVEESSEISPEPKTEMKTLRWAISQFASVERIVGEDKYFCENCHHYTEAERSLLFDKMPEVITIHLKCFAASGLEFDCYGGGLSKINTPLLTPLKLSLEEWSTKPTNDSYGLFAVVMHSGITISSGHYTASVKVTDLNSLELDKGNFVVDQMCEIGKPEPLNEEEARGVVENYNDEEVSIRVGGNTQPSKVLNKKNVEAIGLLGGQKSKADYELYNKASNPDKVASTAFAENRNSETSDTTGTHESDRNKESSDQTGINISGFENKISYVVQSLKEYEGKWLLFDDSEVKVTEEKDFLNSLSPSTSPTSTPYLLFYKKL
How it was run: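 USP1/UAF1 complex at 1 nM preincubated 15 min at room temperature with compound, then Ub-Rho substrate added at 150 nM final. Fluorescence (480/540 nm) read kinetically in 50 mM HEPES pH 7.8, 0.5 mM EDTA, 1 mM TCEP, 0.1 mg/ml BSA, 0.01% Tween-20.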

Q: How did the Potency turn out when CCOC(=O)[C@H](CCc1ccccc1)N[C@@H](C)C(=O)N1CCC[C@H]1C(=O)O was run?
A: inactive

Q: O=C(CN1CCNCC1)NC1CCCCC1 was tested. Which Potency did it give?
A: inactive

Q: Which Potency does the source give for CC(=O)N(CC(O)CO)c1c(I)c(C(=O)NCC(O)CO)c(I)c(C(=O)NCC(O)CO)c1I (stereo not given) here?
A: inactive

Q: Which Potency does the source give for Cc1cc(C)c(NC(=O)CN(CC(=O)O)CC(=O)O)c(C)c1Br here?
A: inactive

Q: With CCN(CC)CC1CCCCN1CC(=O)N1c2ccccc2C(=O)Nc2cccnc21 (stereo not given) as the compound, how does the Potency read?
A: inactive

Q: Which Potency does the source give for Cc1cccc(C(=O)O)c1O here?
A: inactive

Q: How did the Potency turn out when O=c1[nH]cnc2nc[nH]c12 was run?
A: inactive

Q: With NC(=O)c1ccc([N+](=O)[O-])cc1Cl as the compound, how does the Potency read?
A: inactive

Q: How did the Potency turn out when Cc1c(NC(C)C)c(=O)n(-c2ccccc2)n1C was run?
A: inactive

Q: How did the Potency turn out when CN1CCCN=C1COC(=O)C(O)(c1ccccc1)C1CCCCC1 (stereo not given) was run?
A: inactive

Q: How did the Potency turn out when CCc1cccc(CC)c1NC(=O)CN(CC(=O)O)CC(=O)O was run?
A: inactive

Q: For O=C1CC[C@@H](C(=O)O)N1, which Potency is on record?
A: inactive

Q: O=C(NCCCN1CCOCC1)c1ccc(Cl)cc1 was tested. Which Potency did it give?
A: inactive

Q: With CCCCCCCCCCOc1cc2c(=O)c(C(=O)OCC)c[nH]c2cc1OCC as the compound, how does the Potency read?
A: inactive

Q: NNC(=O)CP(=O)(c1ccccc1)c1ccccc1 was tested. Which Potency did it give?
A: inactive

Q: CCOc1ccc(C(=O)OCCN(CC)CC)cc1 was tested. Which Potency did it give?
A: inactive

Q: With CCCCCCCCCCCCCCCCN as the compound, how does the Potency read?
A: inactive

Q: With CCOc1cc(NC(C)=O)ccc1C(=O)OC as the compound, how does the Potency read?
A: inactive

Q: How did the Potency turn out when O=C(O)c1ccc(OCCCOc2ccc(C(=O)O)cc2)cc1 was run?
A: inactive

Q: Which Potency does the source give for O=C(NCN1CCOCC1)c1cnccn1 here?
A: inactive

Q: With Nc1c2c(nc3c1CCC3)CCCC2 as the compound, how does the Potency read?
A: inactive

Q: CC(=O)OC[C@H]1O[C@@](COC(C)=O)(O[C@H]2O[C@H](COC(C)=O)[C@@H](OC(C)=O)[C@H](OC(C)=O)[C@H]2OC(C)=O)[C@@H](OC(C)=O)[C@@H]1OC(C)=O was tested. Which Potency did it give?
A: inactive

Q: COc1ccc2cc(CCC(C)=O)ccc2c1 was tested. Which Potency did it give?
A: inactive

Q: Nc1ccncc1N was tested. Which Potency did it give?
A: inactive

Q: How did the Potency turn out when CCCCCC(C)N (stereo not given) was run?
A: inactive

Q: How did the Potency turn out when O=C(O)Cc1cn(-c2ccccc2)nc1-c1ccc(Cl)cc1 was run?
A: inactive

Q: With CC(=O)NCc1c(I)c(NC(C)=O)c(I)c(C(=O)O)c1I as the compound, how does the Potency read?
A: inactive

Q: Which Potency does the source give for Cc1ccsc1C(=CCCN1CCC[C@@H](C(=O)O)C1)c1sccc1C here?
A: inactive

Q: With CCCCCCCC(=O)OCC(O)CO (stereo not given) as the compound, how does the Potency read?
A: inactive

Q: For NC(=O)CC[C@@H](N)C(=O)O, which Potency is on record?
A: inactive

Q: How did the Potency turn out when COc1ccc(Cc2cnc(N)nc2N)cc1OC was run?
A: inactive

Q: CC(CSC(=O)c1ccccc1)C(=O)N1C[C@@H](Sc2ccccc2)C[C@H]1C(=O)O (stereo not given in full) was tested. Which Potency did it give?
A: inactive

Q: How did the Potency turn out when Nc1ncnc(Nc2ccccc2)n1 was run?
A: inactive

Q: Which Potency does the source give for NC(=O)NS(=O)(=O)c1ccc(N)cc1 here?
A: inactive

Q: COc1ccc(C(=O)N2CCN(CC(=O)N3CCOCC3)CC2)cc1 was tested. Which Potency did it give?
A: inactive
